PubChem BioAssay AID2275 (Broad Institute, 2010)
The whole screen tested about 30,000 compounds, of which about 190 (0.63%) were called active. This is one part of a sample in which actives are shown more often than they occur. No stated cut-off is given here; in the data, active means viability loss activity score above about 50%; inconclusive means no clear call, values can overlap the other calls; inactive means below about 35%.

Test: BJeLR cell viability loss, primary screen, luminescence, CellTiterGlo ATP (AID 2275);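 further: higher score means fewer live cells and less ATP luminescence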
Details: BJeLR fibroblasts viability, 48 h, stronger effect = higher value, concentration not given here; HRASV12, hTERT and SV40 LT/ST transformed unless noted

Compound | viability loss activity score
CCCCCCCCCCCCCC(=O)O[C@@H]1[C@@H](C)[C@@]2(O)[C@@H](C=C(CO)C[C@]3(O)C(=O)C(C)=C[C@@H]23)[C@@H]2C(C)(C)[C@]12OC(C)=O | 4.17% (inactive)
CCN(CC)C(=O)c1ccc(N(Cc2ccccc2Cl)S(C)(=O)=O)cc1 | 5.52% (inactive)
CN1C2C=C(N(C(=O)c3ccc(Cl)cc3)c3ccccc3)CC1CC2 (stereo not given) | 0.717% (inactive)
CN[C@@H]1C[C@H]2O[C@@](C)([C@@H]1OC)n1c3ccccc3c3c4c(c5c6ccccc6n2c5c31)C(=O)NC4 | 127% (active)
CNC(=O)N(C)c1nnc(C(C)(C)C)s1 | -2.35% [setting not given] (inactive)
CC(=O)Nc1nc(C)c(Oc2ccccc2)c(OC(=O)N(C)C)n1 | -1.11% (inactive)
CC(C)(c1ccccc1)c1ccc(O)cc1 | 0.81% (inactive)
C[C@H]1CCC/C=C/C2C[C@H](O)C[C@H]2[C@H](O)/C=C\C(=O)O1 (stereo not given in full) | 74.4% (active)
COC1=C[C@@H]2[C@@H]3Cc4ccc(OC)c(O)c4[C@]2(CCN3C)CC1=O | 1.23% [setting not given] (inactive)
CC(C)c1ccc2c(c1O)CC[C@H]1C3=C(CC[C@]21C)C(=O)OC3 | 4.52% (inactive)
CN1CC=C(c2noc(CCC(=O)Nc3ccc(F)cc3F)n2)CC1 | 2.02% (inactive)
Cc1ccc(CSc2nnc(OC(=O)N(C)C)n2-c2cccc(Cl)c2)cc1 | 5.26% (inactive)
O=C(O)C1C2CCC(O2)C1C(=O)N1CCN(C/C=C/c2ccccc2)CC1 (stereo not given) | 8.76% (inactive)
C[C@H]1O[C@@H](O[C@H]2CC[C@]3(CO)C4CC[C@]5(C)[C@@H](C6=CC(=O)OC6)CC[C@]5(O)[C@@H]4CC[C@H]3C2)[C@H](O)[C@H](O)[C@@H]1O[C@@H]1O[C@H](CO)[C@@H](O)[C@H](O)[C@H]1O (stereo not given in full) | 109% (active)
c1ccc2c(c1)[I+]c1ccccc1-2 | 73.2% (active)
CCOC(=O)[C@@H]1[C@@H]2NC(=O)N[C@@]1(C)Oc1ccccc12 | -1.85% [setting not given] (inactive)
Fc1cccc(NC2=NCCS2)c1 | 7.57% (inactive)
CC1N=C(c2ccccc2)c2ccccc2N(CCCOc2ccc(F)cc2)C1=O (stereo not given) | -3.72% (inactive)
Fc1ccc(CNC2=NCCS2)cc1 | 2.3% (inactive)
CC(C)[C@@]1(NC(=O)[C@@H]2CC3c4cccc5[nH]cc(c45)C[C@H]3N(C)C2)O[C@@]2(O)[C@@H]3CCCN3C(=O)[C@H](Cc3ccccc3)N2C1=O (stereo not given in full) | -5.08% (inactive)
